Results on nine compounds are retold here after PubChem BioAssay (NCI).

Common to all, as to test: NCI-60 one-dose screen, 48 h (100 = growth as untreated, 0 = no growth, -100 = all killed)
One test relates to SK-MEL-2 melanoma. The note with it: 10 µM unless noted.
The test system of the next test is SN12C renal. The note with it: 10 µM unless noted.
The next test concerns UO-31 renal. Conditions: 10 µM unless noted.
The test system of a further test is TK-10 renal. Conditions: 10 µM unless noted.
The subject of a further test is ACHN renal. The note with it: 10 µM unless noted.
The next test relates to CAKI-1 renal. The note with it: 10 µM unless noted.
The next test relates to A498 renal. Conditions: 10 µM unless noted.
For the next test, the system named is MOLT-4 leukemia. The note with it: 10 µM unless noted.
The subject of a further test is SR leukemia. Conditions: 10 µM unless noted.
The subject of the next test is RPMI-8226 leukemia. The note with it: 10 µM.
The subject of a further test is OVCAR-8 ovarian. The note with it: 10 µM unless noted.
The test system of the next test is OVCAR-5 ovarian. The note with it: 10 µM unless noted.
The test system of a further test is OVCAR-4 ovarian. Conditions: 10 µM unless noted.
The test system of the next test is SK-OV-3 ovarian. The note with it: 10 µM.
Another test concerns IGROV1 ovarian. The note with it: 10 µM unless noted.
The test system of a further test is OVCAR-3 ovarian. Conditions: 10 µM unless noted.
The next test concerns NCI/ADR-RES ovarian. The note with it: 10 µM unless noted.
Another test concerns HS 578T breast. The note with it: 10 µM unless noted.
For the next test, the system named is CCRF-CEM leukemia. The note with it: 10 µM unless noted.

Structures are written as SMILES. This is part of a sample that, as a whole, favours compounds with a hit. Of some 83,000 tested, about 20% had one in any assay.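 For each line, cells grew in 96-well plates with the test compound present at a single concentration for 48 hours.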 Unmarked numbers belong to inactive results. Calls of active or inactive are those of the source. The calls were made as follows: active = growth percent below 10; inactive = the rest.

On to `CN1CCN(C)c2cncc(Br)c2C1=O`, for which the growth was 118% in the test on SK-MEL-2 melanoma; 101% with SN12C renal; 79.5% in the test with UO-31 renal; 126% in the test on TK-10 renal; 108% in the test with ACHN renal; -89.3% (active) in the test with CAKI-1 renal. In addition, the growth is 85% in the test with A498 renal; 98.5% in the test on MOLT-4 leukemia; 84.1% with SR leukemia; 93.8% in the test on RPMI-8226 leukemia; 102% in the test on OVCAR-8 ovarian; 104% in the test with OVCAR-5 ovarian. Moreover, the growth is 115% in the test on OVCAR-4 ovarian; 101% in the test with SK-OV-3 ovarian; 108% with IGROV1 ovarian; 109% in the test on OVCAR-3 ovarian; 98.3% in the test on NCI/ADR-RES ovarian.
Turning to `COc1ccc(NC(=O)c2ccc3c(c2)nc(-c2ccc(Cl)cc2)n3-c2cc(C(C)(C)C)[nH]n2)cc1`, the growth was 92.7% in the test with SK-MEL-2 melanoma; 86% in the test on SN12C renal; 62.4% with UO-31 renal; 75.8% with TK-10 renal; 90.1% in the test on ACHN renal; 61% in the test on CAKI-1 renal. Moreover, the growth in the test with A498 renal was 62.2%; in the test with MOLT-4 leukemia it was 55.1%; in the test on SR leukemia, 79.7%; with RPMI-8226 leukemia, 90.2%; in the test with OVCAR-8 ovarian, 89.3%; in the test on OVCAR-5 ovarian, 100%. Also, the growth in the test on OVCAR-4 ovarian is 72.7%; in the test on SK-OV-3 ovarian, 114%; in the test with IGROV1 ovarian, 88.7%; with OVCAR-3 ovarian, 94.5%; in the test with HS 578T breast, 62%; with NCI/ADR-RES ovarian, 80.1%.
For the compound `Cc1cc(Cl)c2c(Cl)ccc(Cl)c2n1`, the growth is 81.4% with SK-MEL-2 melanoma; 113% with SN12C renal; 89.8% in the test with UO-31 renal; 112% with TK-10 renal; 105% in the test with ACHN renal; 95% in the test with CAKI-1 renal. For the same compound, the growth with A498 renal is 104%; in the test with MOLT-4 leukemia it was 95.6%; with RPMI-8226 leukemia, 107%; with OVCAR-8 ovarian, 103%; in the test on OVCAR-5 ovarian, 101%; in the test with OVCAR-4 ovarian, 128%. Besides, the growth was 97.7% in the test on SK-OV-3 ovarian; 111% with IGROV1 ovarian; 105% with OVCAR-3 ovarian; 119% with HS 578T breast; 114% in the test with NCI/ADR-RES ovarian.
Take `Cc1nc(NC(=O)COc2cccc(/C=C3\COc4ccccc4C3=O)c2)sc1C`: the growth was -77% (active) in the test on SK-MEL-2 melanoma; -46.1% (active) with SN12C renal; -80.1% (active) with UO-31 renal; -74.1% (active) with TK-10 renal; -96.9% (active) with ACHN renal; -94.3% (active) with CAKI-1 renal. In addition, the growth was -74.7% (active) in the test with CCRF-CEM leukemia; -69.5% (active) with SR leukemia; -74.2% (active) in the test with RPMI-8226 leukemia; 7.04% (active) with OVCAR-8 ovarian; 55.1% in the test on OVCAR-4 ovarian; 92.2% in the test on SK-OV-3 ovarian. Also, the growth with OVCAR-3 ovarian is -83.3% (active); in the test on HS 578T breast it was -33.7% (active).
On to `CCCCCCCC/C=C\CCCCCCCCOc1cccc(CC(=O)NCC[N+]2(C)CCCC2)c1`, for which the growth is 107% with SK-MEL-2 melanoma; 53% with SN12C renal; 94.1% in the test on UO-31 renal; 84.7% in the test on TK-10 renal; 99% in the test with ACHN renal; 78.1% in the test on CAKI-1 renal. Besides, the growth was 51.6% with CCRF-CEM leukemia; 80.3% with MOLT-4 leukemia; 43.1% in the test on SR leukemia; 77.3% with RPMI-8226 leukemia; 85.5% in the test on OVCAR-8 ovarian; 53.8% in the test with OVCAR-5 ovarian. For the same compound, the growth in the test with OVCAR-4 ovarian is 77.1%; in the test with IGROV1 ovarian it was -15.7% (active); in the test with OVCAR-3 ovarian it was 96.2%; with HS 578T breast, 77.5%; with NCI/ADR-RES ovarian, 108%.
For the compound `O=C1c2[nH]cc(CN[C@@H]3CCCN3)c2C(=O)c2c1c(O)c1ccccc1c2O`, the growth is -17.3% (active) in the test with SK-MEL-2 melanoma; -32% (active) in the test with SN12C renal; -31.1% (active) with UO-31 renal; -89.3% (active) in the test with TK-10 renal; -92.8% (active) with ACHN renal; -18.4% (active) in the test with CAKI-1 renal. Further, the growth in the test with CCRF-CEM leukemia was -85.6% (active); with MOLT-4 leukemia, -84.7% (active); in the test on RPMI-8226 leukemia, -55.5% (active); with OVCAR-8 ovarian, -92% (active); in the test with OVCAR-5 ovarian, -95% (active); with SK-OV-3 ovarian, -100% (active). Moreover, the growth is -83% (active) in the test on IGROV1 ovarian, -95.9% (active) with OVCAR-3 ovarian, -50% (active) in the test on HS 578T breast and 20.3% in the test on NCI/ADR-RES ovarian.
For `CC1SC(c2cccc(Oc3ccccc3)c2)N(CCc2cccs2)C1=O` (stereo not drawn), the growth was -75.7% (active) in the test on SK-MEL-2 melanoma; -86.3% (active) with SN12C renal; -17.7% (active) in the test on UO-31 renal; -16.2% (active) in the test on TK-10 renal; -12.8% (active) with ACHN renal; -37.4% (active) in the test with CAKI-1 renal. Also, the growth with A498 renal was -56.6% (active); with MOLT-4 leukemia, -2.19% (active); in the test on RPMI-8226 leukemia, -13.5% (active); in the test on OVCAR-8 ovarian it was 0% (active); in the test on OVCAR-5 ovarian, -13.9% (active); in the test with OVCAR-4 ovarian, 8.45% (active). The growth in the test with SK-OV-3 ovarian was -8.94% (active); in the test on IGROV1 ovarian, -23.6% (active); in the test with OVCAR-3 ovarian, -98.1% (active); in the test with HS 578T breast it was -44.8% (active); in the test on NCI/ADR-RES ovarian, -28% (active).
Turning to `CC(=O)OC[C@]1(C)C=C2C(=O)[C@](C)(O)C3(CC3)C(C)=C2[C@H]1OC(C)=O`, the growth with SK-MEL-2 melanoma was 103%; with SN12C renal, 83.6%; in the test on UO-31 renal, 41.5%; in the test on TK-10 renal, 99.1%; in the test with ACHN renal, 51.3%; in the test on CAKI-1 renal, 84.2%. The growth was 95.1% with CCRF-CEM leukemia; 109% in the test with MOLT-4 leukemia; 84.1% in the test with RPMI-8226 leukemia; 75.9% with OVCAR-8 ovarian; 91.3% in the test on OVCAR-5 ovarian; 91.1% with IGROV1 ovarian. In addition, the growth was 94.9% in the test with OVCAR-3 ovarian, 96% in the test on HS 578T breast and 75% in the test on NCI/ADR-RES ovarian.
As for `COc1ccc(/C=N/NC(=O)c2cnn(CC(O)Cc3ccccc3)c2N)cc1OC1CCCC1` (stereo not drawn), the growth in the test with SK-MEL-2 melanoma was 108%; in the test on SN12C renal, 95.4%; in the test on UO-31 renal, 92.1%; with TK-10 renal, 99.4%; in the test with ACHN renal it was 87.5%; with CAKI-1 renal, 77.9%. Moreover, the growth is 70.9% in the test on CCRF-CEM leukemia; 66.6% in the test on MOLT-4 leukemia; 88.7% in the test with SR leukemia; 55.4% in the test with RPMI-8226 leukemia; 78.6% in the test with OVCAR-8 ovarian; 102% with OVCAR-5 ovarian. Moreover, the growth with OVCAR-4 ovarian was 75.8%; with IGROV1 ovarian, 105%; in the test with OVCAR-3 ovarian it was 102%; with HS 578T breast, 79%; in the test with NCI/ADR-RES ovarian it was 88.3%.
